DRD3 antagonist – antagonists of human D3 dopamine receptor; max response, negative = inhibition, %; P35462; D3R cells, DiscoveRx beta-arrestin luminescence, antagonist mode; hits give low values; AID 652054; 360,000 compounds, 2.5% hits; in the data active = max response below about -50%; inconclusive = no clear call, values can overlap the other calls; note: % is set by controls: 0 for no effect and ±100 for the full control effect
Target sequence (P35462 whole entry, looked up): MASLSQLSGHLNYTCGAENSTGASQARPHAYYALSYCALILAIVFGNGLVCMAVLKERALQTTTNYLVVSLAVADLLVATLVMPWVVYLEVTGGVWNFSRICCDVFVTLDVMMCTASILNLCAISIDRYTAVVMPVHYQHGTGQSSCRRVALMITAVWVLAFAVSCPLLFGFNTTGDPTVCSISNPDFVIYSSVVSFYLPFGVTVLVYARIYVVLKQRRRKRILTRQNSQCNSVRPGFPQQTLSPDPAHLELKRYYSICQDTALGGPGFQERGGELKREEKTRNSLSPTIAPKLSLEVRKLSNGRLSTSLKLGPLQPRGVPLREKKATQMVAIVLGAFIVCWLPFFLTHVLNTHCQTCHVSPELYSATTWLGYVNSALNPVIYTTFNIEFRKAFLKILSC
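Cells expressing the human receptor were seeded at 1500 cells/well, incubated overnight at 37 degrees C in 5% CO2, then exposed to library compounds with dopamine controls for 90 minutes at 37 degrees C before luminescent detection.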
ClpP mod – qHTS Assay for Activators of ClpP; Potency, µM (highest dose often 57.5 µM), for the others: at the top dose activity change, negative = active; ATP-dependent Clp protease proteolytic subunit (Bacillus subtilis (strain 168)), P80244; 340,000 compounds, 1.9% hits; purified B. subtilis ClpP, FRET peptide cleavage, 20 min; active = well fitted falling curve with a large enough effect; inconclusive = small, poorly fitted or top-dose-only effect; inactive = no such curve, though single readings can be large or run the other way; note: potency is the fitted concentration of half-maximal effect; the source files actives as falling curves though it sought activators and does not explain the sign; nearly all actives have a fitted effect of over 65% in size
Target sequence (P80244 whole entry, looked up): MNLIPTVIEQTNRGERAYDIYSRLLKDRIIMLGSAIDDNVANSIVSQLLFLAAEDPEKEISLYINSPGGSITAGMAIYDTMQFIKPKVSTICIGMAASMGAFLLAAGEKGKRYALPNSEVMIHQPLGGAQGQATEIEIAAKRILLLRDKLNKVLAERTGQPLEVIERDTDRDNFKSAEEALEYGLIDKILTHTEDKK
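ClpP 10 microg/mL final, pH 8 Tris/KCl buffer with BSA, glycerol, Tween-20; compound pinned in; FRET-FV substrate; RT 20 min; Ex320/Em430; ΔFRET vs ADEP 5.8 microM, DMSO, no enzyme.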
DRD3 agonist – D3 dopamine receptor (human) agonism; 410,000 compounds, 0.58% hits; max activation, %; P35462; AID 652048; D3R DiscoveRx beta-arrestin cells, luminescence, 90 min; in the data active = max activation above about 30%; note: 0% is about no effect
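Agonist-mode cell screen: cells plated at 1500/well and incubated overnight at 37 °C, then exposed to library compounds for 90 min at 37 °C. Detection reagent was added for 30–60 min at room temperature, and luminescence was read.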
TDP1 cell noCPT – qHTS for Inhibitors of human tyrosyl-DNA phosphodiesterase 1 (TDP1): qHTS in cells in absence of CPT. DT40 Tdp1-/- hTDP1 cells, no CPT, ATP luminescence, 48 h. Potency, µM (doses to about 46.2 µM), for the others: at the top dose activity change, negative = growth inhibition, hits mostly inhibitors. 420,000 compounds, 15% hits; note: potency is the fitted concentration of half-maximal effect; % is set by controls: 0 for no effect and ±100 for the full control effect; nearly all actives have a fitted effect of over 55% in size
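Chicken DT40 Tdp1-/- cells stably complemented with human TDP1 were seeded at 400 cells/well with DMSO in place of 20 nM camptothecin. After compound pinning, cells grew at least 48 hr at 37 °C; viability read by CellTiter-Glo luminescence.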
TDP1 cell CPT – DT40-hTDP1 cell growth loss with CPT | chicken DT40 Tdp1-/-;hTDP1 cells + 20 nM CPT, ATP luminescence, 48 h | Potency, µM (titrated, usually from 46.2 µM), for inactives: top-dose activity change, negative = growth inhibition, most hits filed as inhibitors | 420,000 compounds, 12% hits | AID 686979; note: potency is the fitted concentration of half-maximal effect; % is set by controls: 0 for no effect and ±100 for the full control effect; nearly all actives have a fitted effect of over 55% in size
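Cell growth measured by CellTiter-Glo luminescence after a minimum 48 h, 37 C compound exposure with 20 nM CPT in Tdp1-knockout DT40 cells stably expressing hTDP1, seeded 400/well; qHTS titration format.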
IL1B secr inh – inhibitors of inflammasome signaling (IL-1 beta secretion); THP-1 LPS/ATP IL-1B secretion, AlphaLISA, 16 h; hits give low values; 360,000 compounds, 4.7% hits; AID 743279; activity change, % at 57.5 µM; in the data active = activity change below about -50%; inconclusive = mostly about -30% to -49%; note: % is set by controls: 0 for no effect and ±100 for the full control effect
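THP-1 cells pretreated 1 hr with compounds (up to 57.5 uM final), then stimulated with LPS (250 ng/mL final) plus ATP (1.25 mM final); secreted IL-1B measured by AlphaLISA after 16 hr, decreased signal indicating inhibition.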
Numbers without * were called inactive; i = inactive; ? = inconclusive; . = no result given; ! = a repeat was not active. Sampled rows, rich in hits. Any-hit rate of the full collection: about 21%. Unless noted, calls come from the whole dose curve; as a rule, active = well fitted inhibition curve with a large enough effect; inconclusive = small, poorly fitted or top-dose-only effect; inactive = flat fitted curve, though single readings scatter.

SMILES	DRD3 antagonist	ClpP mod	DRD3 agonist	TDP1 cell noCPT	TDP1 cell CPT	IL1B secr inh
O=C(c1cnn2c(C(F)F)cc(-c3ccccc3)nc12)N1CCc2ccccc21	2	.	-8	?	18µM*	51
CCCOc1ccc(/C=N/NC(=O)CN(c2ccc(OCC)cc2)S(C)(=O)=O)cc1	-27	.	-15	-15%	-5%	-29
Cc1nnc(NC(=O)CSC2CCCCC2)s1	10	-1%	-2	5.8µM*	1.8µM*	3
Nc1ccn([C@@H]2O[C@H](CO)[C@@H](OP(=O)(O)O)[C@H]2O)c(=O)n1	.	.	.	1%	5%	.
CCOc1ccc(C(C)NC(=O)Cc2ccccc2F)cc1OCC (configuration not stated)	-12	.	-3	-10%	2%	-1
C[C@@H]1CN([C@H](C)CO)C(=O)c2c(c3ccccc3n2C)-c2ccccc2CO[C@H]1CN(C)Cc1ccc(Oc2ccccc2)cc1	30	-23%	4	26µM*	?	-20
CC(C)c1onc(C(=O)NCCc2ccccc2)c1[N+](=O)[O-]	-7	.	-4	?	21µM*	-12
O=C(CSc1cn(CCNC(=O)c2ccccc2F)c2ccccc12)Nc1ccccc1F	.	0%	6	?	?	.
O=C(NN=Cc1ccccc1O)C1CC1	1	.	-14	10µM*	5.8µM*	-1
Cc1ccc(NC(=O)COC(=O)c2cccnc2Cl)cc1S(=O)(=O)N1CCOCC1	-2	-1%	28	10%	-14%	7
Cc1oc2c(c1C(=O)c1ccccc1)C(=O)C(=O)c1ccccc1-2	?	2%	-10	1.8µM*	1.2µM*	-88*
COc1ccc(C(=O)N/N=C/c2ccc(OC(=O)c3ccccc3)cc2)cc1	-23	1%	3	-16%	-12%	-8
O=C(NC1CCN(Cc2ccccc2)CC1)c1ccc(CS(=O)c2ccccc2Cl)o1 (configuration not stated)	-117*	1%	-6	?	?	4
COc1ccc(Cn2c(CO)cnc2SCc2cccc(C)c2)cc1	.	0%	-1	26µM*	?	.
O=C(O)CCSCCCN1C(=O)c2cccc3cccc(c23)C1=O	-7	0%	-2	-6%	-7%	-7
Cc1ccc(C2C3CN(C(C)C)CC=C3C(C#N)=C(N)C2(C#N)C#N)cc1 (configuration not stated)	-86*	20µM*	-11	13µM*	16µM*	-3
O=C1c2ccccc2S(=O)(=O)c2cc(N3CCOCC3)ccc21	-2	3%	-2	21µM*	12µM*	?
CC(C)OC(=O)Nc1ccc2c(c1)N(C(=O)N1CCN(C)CC1)c1ccccc1CC2	?	.	-14	13µM*	12µM*	-28
Cc1nnc(NC(=O)c2ccc3ccccc3c2)o1	?	-15%	-7	?	?	-57*
C[C@@]12C(=O)N(c3ccc(Cl)cc3)C(=O)N1[C@@H]1c3ccccc3OC[C@@H]1[C@H]2c1ccccc1	21	1%	-2	?	?	7
COc1ccc(S(=O)(=O)NCc2cccnc2)cc1C	5	0%	-2	0%	0%	6
CN(Cc1c(F)cccc1Cl)C(=O)CNC(=O)c1cccs1	-4	0%	-5	0%	1%	21
CCCn1c(SCc2nc(-c3ccc(OC)cc3OC)no2)nnc1-c1ccc(Cl)cc1	.	-2%	5	26µM*	21µM*	.
CN(CC(=O)Nc1ccc(Cl)c(Cl)c1)CC(=O)N1CCc2ccccc21	0	1%	-3	?	-21%	-21
CC(=O)c1sc(NC(=O)c2cc3c(C)nn(-c4ccccc4)c3s2)nc1C	0	-2%	3	-5%	-10%	-16
SMILES	DRD3 antagonist	ClpP mod	DRD3 agonist	TDP1 cell noCPT	TDP1 cell CPT	IL1B secr inh
CCc1ccc(NC(=O)CSc2ccc(-c3sc(C)nc3C)nn2)cc1	9	2%	1	?	?	72
COc1ccccc1C(=O)NCC1CCN(c2ccc(S(=O)(=O)N3CCOCC3)cc2)CC1	29	-1%	9	23µM*	21µM*	-3
CC(=O)N1CCCN(Cc2cn(-c3cccc(C)c3)nc2-c2cccc(F)c2)CC1	-5	-7%	-16	16µM*	?	-23
O=C(NCC1CCCO1)c1ccc([N+](=O)[O-])s1 (configuration not stated)	-2	.	-1	26µM*	13µM*	-15
CCOC(=O)CSc1nnc(CNc2ccc(Cl)cc2)n1-c1ccccc1	-11	-3%	-4	-9%	-12%	6
CCN(CC(=O)Nc1c(F)cccc1F)C(=O)c1ccc(N2CCOCC2)c([N+](=O)[O-])c1	?	4%	-7	?	-26%	16
FC(F)(F)c1ccnc(NCc2ccc(Cl)cc2)n1	-8	.	-3	-29%	-16%	-55*
Cc1cccc(NC(=S)NC(=O)c2cc(-c3ccccc3)nc3ccccc23)c1	-54*	0%	-14	?	20µM*	15
O=C(COC(=O)Cc1ccc(-c2ccccc2)cc1)NCc1ccc(F)cc1	0	-1%	-18	?	6.5µM*	-1
NNc1nc2c(F)cc(F)cc2s1	-19	1%	1	23µM*	?	-25
CCOC(=O)/C=C/C(=O)OCC(=O)Nc1ccc(C)cc1	0	.	-15	?	-24%	-18
CCOC(=O)c1ccc(NC(=O)c2sc3nc4n(c(=O)c3c2C)CCC4)cc1	17	-3%	22	18µM*	16µM*!	-52*
COc1ccc(-c2oc3c(CC=C(C)C)c(O[C@H]4OC(CO)C(O)C(O)C4O)cc(O)c3c(=O)c2O[C@@H]2OC(C)C(O)C(O)C2O)cc1 (some centres not stated)	.	.	.	-11%	1%	.
CC1=C(C(=O)Nc2ccccc2C(=O)N2CCC(C)CC2)SCCO1	-18	-1%	-18	-15%	-22%	-8
